Hits are enriched below; roughly 2.6% of the tested compounds scored in any of these assays.
IDE act – IDE (human) activation, cell-based; AID 493087; P14735; HEK cells, FAbeta-B cleavage, fluorescence polarization; 0% vehicle, 100% cell-free pure enzyme wells; activation, % at 5.96 µM; 340,000 tested, 0.073% active;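 active = activation above the mean of all tested compounds plus 3 SD, set per screening campaign, cut at about 17% in these data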
Target sequence (P14735 whole entry, looked up): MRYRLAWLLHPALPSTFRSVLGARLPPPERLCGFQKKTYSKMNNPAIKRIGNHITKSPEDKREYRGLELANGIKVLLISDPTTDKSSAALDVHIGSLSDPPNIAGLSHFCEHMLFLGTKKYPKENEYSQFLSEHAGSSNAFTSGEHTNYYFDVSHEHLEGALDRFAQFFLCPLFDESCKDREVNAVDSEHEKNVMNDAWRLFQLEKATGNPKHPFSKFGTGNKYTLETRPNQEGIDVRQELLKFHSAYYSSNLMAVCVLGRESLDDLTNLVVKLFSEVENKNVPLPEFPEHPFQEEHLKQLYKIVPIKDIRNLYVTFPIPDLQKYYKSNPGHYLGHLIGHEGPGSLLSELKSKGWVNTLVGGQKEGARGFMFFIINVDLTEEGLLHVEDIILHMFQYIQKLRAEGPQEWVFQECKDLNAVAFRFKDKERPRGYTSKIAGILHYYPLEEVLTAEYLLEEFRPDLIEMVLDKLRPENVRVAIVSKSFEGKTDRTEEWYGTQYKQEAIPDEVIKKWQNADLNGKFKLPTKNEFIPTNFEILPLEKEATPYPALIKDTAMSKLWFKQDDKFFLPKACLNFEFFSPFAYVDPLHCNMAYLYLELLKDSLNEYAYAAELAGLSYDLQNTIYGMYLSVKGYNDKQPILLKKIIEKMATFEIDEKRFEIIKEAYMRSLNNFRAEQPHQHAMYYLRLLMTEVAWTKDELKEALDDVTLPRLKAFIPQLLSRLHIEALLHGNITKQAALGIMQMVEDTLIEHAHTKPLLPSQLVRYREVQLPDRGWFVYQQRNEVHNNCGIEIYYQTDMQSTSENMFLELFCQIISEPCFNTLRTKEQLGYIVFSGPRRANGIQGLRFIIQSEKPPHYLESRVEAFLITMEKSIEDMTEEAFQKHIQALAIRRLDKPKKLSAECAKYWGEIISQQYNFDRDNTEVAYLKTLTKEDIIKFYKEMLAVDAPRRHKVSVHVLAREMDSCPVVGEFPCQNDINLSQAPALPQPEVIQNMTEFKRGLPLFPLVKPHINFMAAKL
IDE cell inh – inhibits human insulin-degrading enzyme in HEK cells. P14735. FAbetaB cleavage, fluorescence polarization. inhibition, % at 5.59 µM. 320,000 tested, 0.41% active;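 active = percent inhibition above the average of all tested compounds plus 3 SD, set per screening campaign, cut at about 16% in these data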;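 note: IDE supplied by intact live HEK cells; FP after avidin binding of uncleaved biotin substrate so inhibition keeps polarization high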
CRFR2-BP ag – CRF-BP/CRF-R2 complex agonism. HEK293 CRF-R2/CRF-BP, calcium dye fluorescence (FLIPR); percent of saturating CRF peptide response. activation, % at 13.2 µM. 350,000 tested, 0.46% active. AID 588473;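 active = activation of at least 50%, plus an integration ratio under a set limit after plate pattern correction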
TPT1 inhibitor – inhibitors of Candida albicans tRNA 2'-phosphotransferase TPT1; inhibition, % at 5 µM; recombinant caTPT1, FP RNA substrate dephosphorylation; 300,000 tested, 0.81% active;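 active = inhibition above the mean of all tested compounds plus 3 SD, set per screening campaign, cut at about 24% in these data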
CRFBP-R2 block – blocks CRF-induced signaling of the CRF-BP/CRF-R2 complex; inhibition, % at 11.8 µM; HEK293 CRF-R2/CRF-BP, CRF-induced calcium fluorescence; 350,000 tested, 0.59% active;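 active = inhibition of the ligand-induced calcium signal above about 50% at the single tested concentration, limit read from the data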
Myeloid diff MLP – compounds promoting myeloid differentiation; 360,000 tested, 1% active; calls only at 10 µM; ER-HoxA9 myeloid progenitors, lysozyme-GFP differentiation, flow cytometry;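 active = normalized GFP-positive differentiation at or above the plate's own cutoff, the solvent-only control mean plus 3 SD; inconclusive = no clear call, values can overlap the other calls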;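 note: cells exposed to compound for four days before flow analysis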
A number is an active result; i = inactive; ? = inconclusive; nt = no result shown; + = active, no number.

SMILES	IDE act	IDE cell inh	CRFR2-BP ag	TPT1 inhibitor	CRFBP-R2 block	Myeloid diff MLP
CCc1ccc(NC(=O)C(C)OC(=O)/C=C/c2ccc(O)c(OC)c2)cc1 (centres undefined)	i	i	91.5	nt	i	i
CC(C)n1cc(C(=O)NC2CC(C)(C)Cc3c2cnn3-c2ccccc2)cn1 (centres undefined)	i	i	i	i	i	i
Cc1cc2nc(-c3ccc(SCC(=O)Nc4ccc(S(=O)(=O)NC5CC5)cc4)nc3)[nH]c2cc1C	i	i	i	i	i	i
CN(C)S(=O)(=O)c1ccc(C(=O)OCC(=O)Nc2ccc(OC(F)F)cc2)cc1	i	i	i	i	96	i
COc1ccc(OC)c(NC(=O)CSc2ncnc3c2cnn3-c2ccccc2Cl)c1	i	i	i	i	55.8	+
Cc1ccc(NC(=S)N(CCN(C)C)Cc2cc3cc(C)cc(C)c3[nH]c2=O)cc1	i	i	i	i	i	i
Cc1ccc(CNC(=O)COC(=O)c2ccc(S(=O)(=O)N(C)C)cc2)cc1	i	i	i	i	i	i
O=C1/C(=C\c2ccc(Br)cc2)SC(=S)N1NS(=O)(=O)c1ccccc1	i	i	i	i	58	i
N#Cc1c(NC(=O)c2cccnc2)sc2c1CCC2	i	i	i	i	i	+
COc1ccccc1[C@H]1C(c2cccc(C)c2)=NN(c2ccccc2)[C@@H]1CO	i	nt	i	nt	i	+
COC(=O)c1ccc2nc(-c3ccc(Cl)cc3)c(Cc3cccc(Cl)c3)n2c1	nt	nt	nt	nt	nt	i
CC[C@@]1(O)C(=O)OCc2c1cc1n(c2=O)Cc2cc3c(CN(C)C)c(O)ccc3nc2-1	24.1	i	231.3	i	i	?
CC1CCCCN1C(C(=O)O)c1ccccc1 (centres undefined)	i	i	i	i	64.9	i
COc1ccc(Nc2nc3cc(C)ccc3cc2C#N)cc1	i	i	i	i	i	+
Cc1cccn2c(=O)c3cc(C(N)=S)c(=N)n(CCCOC(C)C)c3nc12	i	i	i	i	i	+
Cc1ccc(C)c(N2CCN(C(=O)c3ccc(CSc4nc5ccncc5[nH]4)cc3)CC2)c1	i	i	i	i	i	+
COc1ccc(C2=Nn3c(nnc3C3CCCCC3)SC2)cc1OC	i	i	i	i	i	+
C[C@]12c3[nH]c4ccccc4c3CCN1C(=O)C(CC(=O)NCC13CC4CC(CC(C4)C1)C3)C[C@@H]2C(=O)N1CCOCC1 (some centres undefined)	i	i	55	nt	i	i
Cc1ccc(O)c(C(=O)c2cc(C#N)c(=O)n(-c3c(C)n(C)n(-c4ccccc4)c3=O)c2)c1	i	i	i	i	i	+
O=C(Nc1ccccc1)c1ccc[nH]1	i	i	i	i	i	i
O=c1cc(C(F)(F)F)[nH]c2c(C(F)(F)F)cccc12	i	i	54	i	i	i
Cc1onc(-c2ccccc2)c1CNC(=O)CN1C(=O)c2ccccc2C1=O	i	i	i	i	109.0	i
COc1ccc(/C=C2\SC(=S)N(C(Cc3ccccc3)C(=O)O)C2=O)cc1 (centres undefined)	i	nt	i	nt	58	i
CC(CCC(=O)Nc1nncs1)C(=O)O (centres undefined)	i	i	i	i	i	i
CN1/C(=C\C=N\NC(=O)c2ccc(O)cc2)C(C)(C)c2ccccc21	i	i	i	i	i	+
SMILES	IDE act	IDE cell inh	CRFR2-BP ag	TPT1 inhibitor	CRFBP-R2 block	Myeloid diff MLP
COc1cccc(N2CCN(c3ncnc4c3[nH]c3ccccc34)CC2C)c1 (centres undefined)	nt	25.3	nt	i	nt	nt
C=CCNc1nc(NCc2ccc(N(C)C)cc2)c2sc(-c3ccccc3)cc2n1	nt	nt	nt	nt	nt	+
CC(CN1C(C)CCCC1C)OC(=O)c1ccc(F)cc1 (centres undefined)	i	i	i	i	i	i
C=CCc1cccc(/C=N/NC(=O)CCC(=O)Nc2ccc(F)cc2)c1O	i	i	i	i	i	+
O=C(C[C@H]1C[C@H](C(=O)N2CCCCC2)[C@@]2(CCc3ccccc3)c3[nH]c4ccc(Cl)cc4c3CCN2C1=O)NCCN1CCOCC1	i	nt	57	nt	i	i
Nc1nc(SCC(=O)Nc2ccc(F)cc2)[nH]c(=O)c1NC(=O)c1ccc(F)c(F)c1	i	i	i	i	i	i
O=C(O)c1ccc(-c2sc(Nc3ccccc3)n[n+]2-c2ccc(F)cc2)cc1	i	i	i	i	i	i
CCOc1ccc(S(=O)(=O)N2CCC(C(=O)Nc3ccc(C)c(S(=O)(=O)N4CCOCC4)c3)CC2)cc1	i	nt	i	nt	i	+
O=C(C1CCCN(S(=O)(=O)c2cccc3nonc23)C1)N1CCN(c2cccc(Cl)c2)CC1 (centres undefined)	i	i	i	i	i	+
C[C@H](O)[C@@H]1C(=O)N2CCc3c([nH]c4ccccc34)[C@@H]2C[C@@H]1N(C)Cc1ccc2c(c1)OCO2	nt	nt	i	nt	i	i
COc1ccc2c(c1)OC[C@H]1[C@H]2N2C(=O)CN(CCc3c[nH]c4ccccc34)C(=O)[C@@]2(C)[C@H]1c1ccccc1	i	i	i	nt	i	i
COc1ccc(N2CCN(C(=O)c3csc4ccccc34)CC2)cc1	i	i	i	i	119.3	i
CCCCNC(=O)c1cc2c(=O)n3cccc(C)c3nc2n(Cc2ccccc2)c1=N	i	i	i	i	i	+
O=C(CCCCCn1c(=S)[nH]c2ccc(N3CCOCC3)cc2c1=O)NC1CCN(Cc2ccccc2)CC1	i	i	i	i	i	i
O=C(O)CSc1ncnc2nc[nH]c12	i	i	i	i	i	i
COc1ccc(/C=C2\SC(=S)N(CCC(=O)N3CCCCC3)C2=O)cc1	i	i	i	i	i	+
Cc1cccc(C2NC(c3cccc(C)c3)C(C)C(=O)C2C)c1 (centres undefined)	i	i	i	i	i	i
CC(C)(C)c1csc(NC(=O)c2cccs2)n1	i	i	i	i	i	i
O=C(CN1C(=O)C2CCCCC2C1=O)N1CCN(c2ccccc2)CC1 (centres undefined)	i	i	i	i	i	i
O=C(NCCCN1CCCC1=O)c1cccc(S(=O)(=O)Nc2ccc(Br)cc2)c1	i	i	i	i	i	i
COc1cccc(-c2csc(NNC(=O)c3cccs3)n2)c1	nt	i	i	i	i	i
O=C(c1ccc(F)c(F)c1)N1CCC2(CC1)NCCc1[nH]cnc12	i	i	i	i	i	i
COc1ccc(C(=O)Nc2cccc(-c3cc4ccccc4oc3=O)c2)cc1[N+](=O)[O-]	i	i	i	i	i	?
COc1cc(/C=C2/C(=O)NN(c3cccc(C)c3)C2=O)ccc1OC(=O)c1ccco1	i	i	54	i	i	i
N#CC1=C(S)N(c2ccccc2)C(c2ccc(-c3ccc(Cl)c(Cl)c3)o2)NC1=O (centres undefined)	i	i	i	i	i	i
CC(C)(C)c1ccc(S(=O)(=O)NC(=O)C2(C)CCN2C(=O)c2cccc3ccccc23)cc1 (centres undefined)	nt	nt	nt	nt	nt	i
Cc1ccsc1/C=N\NC(=O)CCc1c(C)n[nH]c1C	i	i	i	i	52.1	i

Assay outcomes as filed in PubChem.
